PubChem BioAssay (EPA / NIEHS)
Calls of active or inactive are those of the source. Rule for the calls: active = hit-call score of the fitted dose curve at least 0.9, where 1 is the maximum; inactive = score below 0.9.

Columns and labels:
Settings in all cases: mRNA level, 48 h; actives raise or lower the signal
[1] = read-out: CYP2C9 (gene 1559); assay: LTEA_HepaRG_CYP2C9: Life Technologies and Expression Analysis (LTEA) Assay for CYP2C9 using HepaRG (AID 2283484)
Method in brief: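 Eight-point concentration-response (highest 100 uM, half-log dilutions) in HepaRG cells for 48 h; CYP2C9 expression by qRT-PCR normalized to ACTB, GAPDH, POLR2A. Bidirectional fit, DMSO baseline.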

[2] = read-out: CYP2E1 (gene 1571); assay: LTEA_HepaRG_CYP2E1: Life Technologies and Expression Analysis (LTEA) Assay for CYP2E1 using HepaRG (AID 2283485)
Method in brief: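 Readout is qRT-PCR of CYP2E1 mRNA, normalized to three housekeeping genes and fitted bidirectionally against 0.5% DMSO. HepaRG cells were dosed 48 h at eight concentrations, highest 100 uM with half-log dilutions.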

[3] = read-out: CYP4A11 (gene 1579); assay: LTEA_HepaRG_CYP4A11: Life Technologies and Expression Analysis (LTEA) Assay for CYP4A11 using HepaRG (AID 2283486)
Method in brief: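 Readout is CYP4A11 transcript level by qRT-PCR, normalized to three housekeeping genes and fitted bidirectionally against 0.5% DMSO. Human HepaRG cells were treated 48 h, in duplicate, with an 8-point half-log series topping at 100 uM.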

[4] = read-out: Cytochrome P450 3A4 (Homo sapiens) (UniProt P08684); assay: LTEA_HepaRG_CYP3A4: Life Technologies and Expression Analysis (LTEA) Assay for CYP3A4 using HepaRG (AID 2283487)
Method in brief: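 Differentiated HepaRG cells, plated 48 h, then dosed 48 h in serum-free induction medium with 0.5% DMSO, 8 half-log concentrations up to 100 uM, duplicate. CYP3A4 mRNA by qRT-PCR, normalized to ACTB/GAPDH/POLR2A; bidirectional fit versus DMSO.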

[5] = read-out: DNA damage-inducible transcript 3 (DDIT3), DDIT3 (gene 1649); assay: LTEA_HepaRG_DDIT3: Life Technologies and Expression Analysis (LTEA) Assay for DNA damage-inducible transcript 3 (DDIT3) using HepaRG (AID 2283488)
Method in brief: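 Cells are human HepaRG liver cells treated for 48 h with eight half-log concentrations up to 100 uM in 0.5% DMSO. Transcript levels come from qRT-PCR normalized to three housekeeping genes, with activity fitted in both directions relative to vehicle.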

[6] = read-out: Pro-epidermal growth factor (Homo sapiens) (UniProt P01133); assay: LTEA_HepaRG_EGF: Life Technologies and Expression Analysis (LTEA) Assay for Epidermal growth factor (EGF) using HepaRG (AID 2283489)
Method in brief: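 EGF transcript measured by Fluidigm TaqMan qRT-PCR with three housekeeping genes for normalization, 48 h after dosing HepaRG cultures in duplicate (top 100 uM, half-log steps, 0.5% DMSO vehicle). Gain or loss relative to DMSO fitted.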

[7] = read-out: Early growth response protein 1 (EGR1) transcription factor, EGR1 (gene 1958); assay: LTEA_HepaRG_EGR1: Life Technologies and Expression Analysis (LTEA) Assay for Early growth response protein 1 (EGR1) transcription factor using HepaRG (AID 2283490)
Method in brief: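 EGR1 expression change in human HepaRG after 48 h chemical exposure, assessed by housekeeping-normalized qRT-PCR; concentration-response up to 100 uM, fitted in both directions against DMSO controls.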

[8] = read-out: Ezrin (EZR), EZR (gene 7430); assay: LTEA_HepaRG_EZR: Life Technologies and Expression Analysis (LTEA) Assay for Ezrin (EZR) using HepaRG (AID 2283491)
Method in brief: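 EZR transcript levels came from Fluidigm qRT-PCR and were normalized to three housekeeping genes after 48 h chemical exposure of HepaRG cells. Dosing used an 8-point half-log series with a 100 uM top concentration in 0.5% DMSO, tested in duplicate; both directions were fitted versus vehicle.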

[9] = read-out: CYP3A5 (gene 1577); assay: LTEA_HepaRG_CYP3A5: Life Technologies and Expression Analysis (LTEA) Assay for CYP3A5 using HepaRG (AID 2283493)
Method in brief: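 Human HepaRG hepatic cells receive 48 h chemical treatment at eight concentrations (half-log steps from 100 uM) in 0.5% DMSO. Expression of CYP3A5 is quantified by Fluidigm qRT-PCR and normalized to three reference genes.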

[10] = read-out: Fatty Acid-Binding Protein 1 (FABP1), FABP1 (gene 2168); assay: LTEA_HepaRG_FABP1: Life Technologies and Expression Analysis (LTEA) Assay for Fatty Acid-Binding Protein 1 (FABP1) using HepaRG (AID 2283494)
Method in brief: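 Values reflect bidirectional concentration-response fitting of FABP1 mRNA change against 0.5% DMSO controls. Human HepaRG cultures received eight half-log doses (top 100 uM) for 48 h; expression quantified by TaqMan qRT-PCR with housekeeping-gene normalization.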

[11] = read-out: Cytochrome P450 4A22 (Homo sapiens) (UniProt Q5TCH4); assay: LTEA_HepaRG_CYP4A22: Life Technologies and Expression Analysis (LTEA) Assay for Cytochrome P450 4A22 (CYP4A22) using HepaRG (AID 2283495)
Method in brief: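 Gene expression measured by qRT-PCR against three housekeeping genes (ACTB, GAPDH, POLR2A), with gain or loss fitted relative to 0.5% DMSO vehicle. HepaRG cultures received 48 h chemical treatment, top concentration 100 uM, half-log steps, duplicate wells.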

[12] = read-out: Cytochrome P450 7A1 (Homo sapiens) (UniProt P22680); assay: LTEA_HepaRG_CYP7A1: Life Technologies and Expression Analysis (LTEA) Assay for Cytochrome P450 7A1 (CYP7A1) using HepaRG (AID 2283496)
Method in brief: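 HepaRG, 48 h exposure, 8-pt half-log series from 100 uM, 0.5% DMSO vehicle, duplicates. Readout: TaqMan qRT-PCR mRNA vs three housekeeping genes; bidirectional curve fit against DMSO baseline.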

[13] = read-out: Glutathione S-Transferase (GSTA2), GSTA2 (gene 2939); assay: LTEA_HepaRG_GSTA2: Life Technologies and Expression Analysis (LTEA) Assay for Glutathione S-Transferase (GSTA2) using HepaRG (AID 2283497)
Method in brief: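 Oxidative-stress marker GSTA2 is quantified by TaqMan qRT-PCR in HepaRG cultures treated 48 h across an eight-point range to 100 uM. Expression is normalized to endogenous controls and compared with 0.5% DMSO vehicle.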

[14] = read-out: Glutamate-cysteine ligase catalytic (GCLC), GCLC (gene 2729); assay: LTEA_HepaRG_GCLC: Life Technologies and Expression Analysis (LTEA) Assay for Glutamate-cysteine ligase catalytic (GCLC) using HepaRG (AID 2283498)
Method in brief: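 Oxidative-stress marker GCLC is measured as mRNA change in human HepaRG liver cells after 48 h chemical treatment in 0.5% DMSO, eight concentrations from 100 uM. Activity is fitted bidirectionally against vehicle.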

[15] = read-out: growth arrest and DNA damage 45 (GADD45G), GADD45G (gene 10912); assay: LTEA_HepaRG_GADD45G: Life Technologies and Expression Analysis (LTEA) Assay for growth arrest and DNA damage 45 (GADD45G) using HepaRG (AID 2283499)
Method in brief: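 GADD45G transcript level by qRT-PCR (housekeeping-normalized: ACTB, GAPDH, POLR2A) after 48 h chemical treatment of a single HepaRG lot in serum-free induction medium; eight-point half-log series up to 100 uM in 0.5% DMSO, duplicates, up- or down-regulation scored.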

[16] = read-out: Glutamate-cysteine ligase regulatory (GCLM), GCLM (gene 2730); assay: LTEA_HepaRG_GCLM: Life Technologies and Expression Analysis (LTEA) Assay for Glutamate-cysteine ligase regulatory (GCLM) using HepaRG (AID 2283500)
Method in brief: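 Endpoint is GCLM transcript level by qRT-PCR, normalized to three housekeeping genes, after 48 h chemical exposure of human HepaRG cells (0.5% DMSO vehicle, top 100 uM, half-log dilutions). Fitting was bidirectional relative to DMSO.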

[17] = read-out: Glutathione S-transferase M3 (GSTM3), GSTM3 (gene 2947); assay: LTEA_HepaRG_GSTM3: Life Technologies and Expression Analysis (LTEA) Assay for Glutathione S-transferase M3 (GSTM3) using HepaRG (AID 2283501)
Method in brief: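 GSTM3 transcript levels came from Fluidigm TaqMan qRT-PCR normalized to three housekeeping genes, fitted in both directions against DMSO. HepaRG cultures received chemicals for 48 h in serum-free induction medium (0.5% DMSO), 8 half-log concentrations up to 100 uM, duplicate.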

[18] = read-out: Heat shock 70 kDa protein 1 (HSPA1A), gene 3303; assay: LTEA_HepaRG_HSPA1A: Life Technologies and Expression Analysis (LTEA) Assay for Heat shock 70 kDa protein 1 (HSPA1A) using HepaRG (AID 2283502)
Method in brief: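 Cells were plated and cultured for 48 h, then switched to serum-free induction medium. Chemicals were added at eight half-log concentrations up to 100 uM for 48 h. RNA was then isolated and HSPA1A measured by qRT-PCR with bidirectional curve fitting against DMSO.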

[19] = read-out: Cytochrome P450 3A7 (Homo sapiens) (UniProt P24462); assay: LTEA_HepaRG_CYP3A7: Life Technologies and Expression Analysis (LTEA) Assay for CYP3A7 using HepaRG (AID 2283492)
Method in brief: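 CYP3A7 transcript measured by qRT-PCR (ACTB, GAPDH, POLR2A normalization) after 48 h chemical exposure of HepaRG cells in duplicate. Eight half-log concentrations, maximum 100 uM, 0.5% DMSO vehicle; bidirectional curve fitting against DMSO baseline.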

[20] = read-out: Hypoxia-inducible factor 1-alpha (Homo sapiens) (UniProt Q16665); assay: LTEA_HepaRG_HIF1A: Life Technologies and Expression Analysis (LTEA) Assay for Hypoxia-inducible factor 1 (HIF1A) Trancription factor using HepaRG (AID 2283503)
Method in brief: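 HIF1A transcript level read by qRT-PCR (ACTB, GAPDH, POLR2A normalization) after 48 h chemical exposure of HepaRG cultures. Eight half-log concentrations, top 100 uM, 0.5% DMSO vehicle, duplicates; bidirectional curve fit against DMSO baseline.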

Measured: AC50

Sequence of Cytochrome P450 3A4 (Homo sapiens) (P08684 whole entry, looked up): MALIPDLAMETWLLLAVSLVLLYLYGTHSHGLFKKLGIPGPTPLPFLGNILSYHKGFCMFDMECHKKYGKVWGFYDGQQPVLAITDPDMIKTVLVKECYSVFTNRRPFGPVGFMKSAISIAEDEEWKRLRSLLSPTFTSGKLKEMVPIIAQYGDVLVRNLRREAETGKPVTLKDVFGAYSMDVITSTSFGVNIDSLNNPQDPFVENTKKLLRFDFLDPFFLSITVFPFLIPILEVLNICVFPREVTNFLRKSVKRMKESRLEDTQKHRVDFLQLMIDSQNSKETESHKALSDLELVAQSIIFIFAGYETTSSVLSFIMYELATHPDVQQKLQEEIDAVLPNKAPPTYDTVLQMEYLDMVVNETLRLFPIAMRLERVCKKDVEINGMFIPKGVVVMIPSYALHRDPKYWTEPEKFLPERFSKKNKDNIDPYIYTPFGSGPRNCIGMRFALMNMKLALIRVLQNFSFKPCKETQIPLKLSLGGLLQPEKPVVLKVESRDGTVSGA
Sequence of Hypoxia-inducible factor 1-alpha (Homo sapiens) (Q16665 whole entry, looked up): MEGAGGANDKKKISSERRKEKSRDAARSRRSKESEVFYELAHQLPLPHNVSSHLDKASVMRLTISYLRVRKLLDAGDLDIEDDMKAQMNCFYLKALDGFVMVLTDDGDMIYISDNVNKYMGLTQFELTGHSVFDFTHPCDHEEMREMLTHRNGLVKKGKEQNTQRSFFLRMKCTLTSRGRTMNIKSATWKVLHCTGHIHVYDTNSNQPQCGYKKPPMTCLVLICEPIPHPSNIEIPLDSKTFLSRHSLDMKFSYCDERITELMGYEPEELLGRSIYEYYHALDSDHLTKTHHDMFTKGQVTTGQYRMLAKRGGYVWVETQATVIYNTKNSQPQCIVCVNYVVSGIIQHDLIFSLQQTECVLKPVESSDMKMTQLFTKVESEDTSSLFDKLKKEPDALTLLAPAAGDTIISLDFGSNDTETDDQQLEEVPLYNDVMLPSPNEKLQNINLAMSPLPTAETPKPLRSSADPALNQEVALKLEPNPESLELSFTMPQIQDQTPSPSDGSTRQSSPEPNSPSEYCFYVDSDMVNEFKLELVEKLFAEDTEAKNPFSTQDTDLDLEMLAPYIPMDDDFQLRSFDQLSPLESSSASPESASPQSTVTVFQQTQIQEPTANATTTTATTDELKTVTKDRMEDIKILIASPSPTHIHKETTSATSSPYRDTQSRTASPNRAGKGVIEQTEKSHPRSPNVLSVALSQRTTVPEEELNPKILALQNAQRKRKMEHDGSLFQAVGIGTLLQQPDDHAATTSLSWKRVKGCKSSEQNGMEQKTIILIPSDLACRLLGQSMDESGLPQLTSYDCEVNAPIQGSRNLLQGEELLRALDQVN
Sequence of Cytochrome P450 3A7 (Homo sapiens) (P24462 whole entry, looked up): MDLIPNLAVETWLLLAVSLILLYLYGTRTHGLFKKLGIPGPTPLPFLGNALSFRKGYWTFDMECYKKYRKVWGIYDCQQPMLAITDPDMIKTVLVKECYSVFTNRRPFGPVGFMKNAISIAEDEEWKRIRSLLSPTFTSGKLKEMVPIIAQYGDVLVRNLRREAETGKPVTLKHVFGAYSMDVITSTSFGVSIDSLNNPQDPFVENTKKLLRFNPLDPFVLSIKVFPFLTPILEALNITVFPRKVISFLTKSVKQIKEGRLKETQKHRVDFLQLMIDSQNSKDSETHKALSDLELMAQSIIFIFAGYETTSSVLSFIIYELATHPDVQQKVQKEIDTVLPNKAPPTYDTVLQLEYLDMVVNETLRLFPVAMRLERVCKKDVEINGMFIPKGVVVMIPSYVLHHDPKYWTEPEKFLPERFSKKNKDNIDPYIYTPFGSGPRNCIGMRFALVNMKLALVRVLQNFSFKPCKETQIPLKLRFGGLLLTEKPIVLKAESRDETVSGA

Cc1occc(=O)c1O
inactive: [1] | [2] | [3] | [4] | [5] | [6] | [7] | [8] | [9] | [10] | [11] | [12] | [13] | [14] | [15] | [16] | [17] | [18]

CC(=O)OC1CC(C)OC(C)O1 (centres undefined)
inactive: [1] | [2] | [3] | [4] | [5] | [6] | [7] | [8] | [19] | [9] | [10] | [11] | [13] | [14] | [15] | [16] | [17] | [18] | [20]

CC(C)OC(=O)C(C)(C)Oc1ccc(C(=O)c2ccc(Cl)cc2)cc1
active: [3] 3.85 µM | [8] 536 nM | [10] 50 µM | [11] 2.19 µM
inactive: [1] | [2] | [4] | [5] | [6] | [7] | [9] | [12] | [13] | [14] | [15] | [16] | [17] | [18]

OCC(CO)n1cnc(-c2ccc(F)cc2)c1-c1ccnc(Oc2ccccc2)n1
inactive: [1] | [5] | [6] | [8] | [9] | [12] | [13] | [14] | [15] | [16] | [17] | [20]
active: [2] 15.5 µM | [3] 16.9 µM | [4] 3.72 µM | [7] 20.7 µM | [10] 11.2 µM | [11] 16.6 µM | [18] 37 µM
